Screens as filed in PubChem.
Shown are actives, neighbours in structure and some others; about 8% of the full set was active somewhere.
ELG1 repair inh – ELG1-dependent DNA repair inhibition; HEK293T ELG1-luciferase reporter, luminescence, 16 h; DNA damage induced by 5-fluorouridine; Potency, µM (titrated, usually from 46.1 µM), for inactives: top-dose activity change, negative = inhibition, most hits filed as inhibitors; 2.3% of 330,000 active; AID 504467; also: potency is read from the fitted curve at half-maximal effect; nearly all actives have a fitted effect of over 55% in size
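Overnight (16 hr) co-exposure of 2,000 cells/well to 5-fluorouridine and compound at 37 °C preceded detection. Luciferase was quantified via ONE-Glo luminescence; loss of signal denotes inhibition.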
FBPA coupling cs – inhibits coupling enzyme system, counter-screen for aldolase hits | 0.67% of 290,000 active | activity change, negative = inhibition, % at 58.2 µM, hits read low | coupling enzyme system counterscreen, AmpLite Red fluorescence; in the data active = activity change below about -30%
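Fluorescence at 525 nm excitation and 598 nm emission measured inhibition of the coupled detection system without aldolase. Compounds (at 57.5 uM final) were preincubated 10 min at room temperature with coupling enzyme reagent before a 20 min substrate/AmpLite Red step.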
TSHR antag – antagonists of human thyroid stimulating hormone receptor; TSHR-expressing cells, TSH-stimulated cAMP HTRF, 2 h; active compounds read low; activity change, negative = inhibition, % at 11.5 µM; 0.2% of 330,000 active; AID 504810;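 active = activity change below a set negative limit, meaning inhibition stronger than a set level, cut at about -70% in these data; inconclusive = activity change between two set negative limits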
Target sequence (P16473 whole entry, looked up): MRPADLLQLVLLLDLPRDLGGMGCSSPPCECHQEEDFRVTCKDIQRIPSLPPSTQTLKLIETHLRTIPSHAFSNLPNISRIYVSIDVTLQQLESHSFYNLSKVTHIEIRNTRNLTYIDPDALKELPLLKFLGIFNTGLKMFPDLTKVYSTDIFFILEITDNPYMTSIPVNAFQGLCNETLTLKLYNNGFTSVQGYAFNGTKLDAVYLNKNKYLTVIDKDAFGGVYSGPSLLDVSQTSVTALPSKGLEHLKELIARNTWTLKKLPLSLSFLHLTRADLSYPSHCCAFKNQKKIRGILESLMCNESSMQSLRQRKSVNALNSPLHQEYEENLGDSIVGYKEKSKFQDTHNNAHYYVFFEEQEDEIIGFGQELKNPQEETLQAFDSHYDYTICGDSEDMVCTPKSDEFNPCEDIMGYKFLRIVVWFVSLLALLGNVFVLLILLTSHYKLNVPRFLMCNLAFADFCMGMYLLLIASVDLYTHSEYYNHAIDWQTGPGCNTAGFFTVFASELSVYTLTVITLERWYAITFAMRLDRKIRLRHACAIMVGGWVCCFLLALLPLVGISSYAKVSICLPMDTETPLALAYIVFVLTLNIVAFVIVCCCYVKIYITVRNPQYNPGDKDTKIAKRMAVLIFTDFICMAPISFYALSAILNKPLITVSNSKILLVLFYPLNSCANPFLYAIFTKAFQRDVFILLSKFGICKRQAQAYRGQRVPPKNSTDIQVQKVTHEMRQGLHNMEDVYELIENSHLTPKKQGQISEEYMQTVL
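TSHR-expressing cells were treated with compounds, then stimulated with TSH at EC80 (4nM final) for 2 hours at 37 deg C. Cellular cAMP was measured by HTRF competition between lysate cAMP and cAMP-d2 for a cryptate-labelled anti-cAMP antibody.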
RORg inh – inhibitors of mouse ROR gamma transcriptional activity. Potency, µM (titrated, usually from 53.6 µM), for inactives: at the top dose activity change, negative = inhibition, hits mostly inhibitors. P51450. AID 2551. Drosophila S2 Gal4-RORgamma UAS-luciferase reporter, 20 h. 5.4% of 310,000 active; also: potency is read from the fitted curve at half-maximal effect; nearly all actives have a fitted effect of over 60% in size
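A Gal4/UAS one-hybrid system in insect cells: metallothionein-promoter Gal4–ROR gamma fusion plus Photinus luciferase reporter. Copper sulfate 700 uM final, 20 hr ambient incubation, luminescent detection after 10 min with reagent.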
VP16 counter – inhibits Gal4-VP16 luciferase reporter, ROR gamma counter-screen | Potency, µM (highest dose often 53.6 µM), for the others: at the top dose activity, negative = inhibition, hits mostly inhibitors | Drosophila S2 Gal4-VP16 UAS-luciferase, luminescence, 20 h | 3.5% of 310,000 active | AID 2546;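 also: Gal4-VP16 expression switched on by copper sulfate through the metallothionein promoter; potency is read from the fitted curve at half-maximal effect; nearly all actives have a fitted effect of over 50% in size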
ELG1 FLuc counter – luciferase inhibition in cell-free luciferin readout for ELG1 hits; shares compounds with ELG1 repair inh; cell-free firefly luciferase luminescence counter-screen, ViewLux; Potency, µM (highest dose often 46.1 µM), for the others: at the highest dose activity change, negative = inhibition, most hits filed as inhibitors; 3% of 350 active; AID 624247; also: potency is read from the fitted curve at half-maximal effect
ELG1 Luc conf – human ELG1 repair inhibition, luciferase-tagged ELG1 confirmation; shares compounds with ELG1 repair inh; HEK293T ELG1-luciferase levels, luminescence; cells co-treated with 5-fluorouridine; Potency, µM (highest dose often 46.1 µM), for inactives: top-dose activity change, negative = inhibition, actives largely listed as inhibitors; 68% of 670 active; also: potency is read from the fitted curve at half-maximal effect; nearly all actives have a fitted effect of over 55% in size
ELG1-Luc MMS – confirmation of human ELG1 repair inhibitors, MMS stimulated | shares compounds with ELG1 repair inh | Potency, µM (highest dose often 46.1 µM), for inactives: at the top dose activity change, negative = inhibition, actives largely listed as inhibitors | 53% of 670 active | HEK293T luciferase-tagged ELG1 level, MMS stimulated; also: potency is read from the fitted curve at half-maximal effect; nearly all actives have a fitted effect of over 60% in size
ELG1 5FU viab – confirmation of ELG1 repair inhibitors: viability with 5FU | Potency, µM (highest dose often 46.1 µM), inactives show top-dose activity change, negative = viability loss, hits mostly cytotoxic | cell viability with 5-FU, ELG1-dependent repair | 670 tested, under 10 active | shares compounds with ELG1 repair inh;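 also: ELG1-luc HEK293T cells cotreated with 5-fluorouridine at 10 µM final; potency is read from the fitted curve at half-maximal effect; viability measured 16 h after compound addition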
ELG1 MMS cell – confirmation of ELG1 repair inhibitors: viability with MMS | shares compounds with ELG1 repair inh | Cell viability with MMS, ELG1-dependent DNA repair | Potency, µM (series often up to 46.1 µM), without a hit: at the top dose activity change, negative = viability loss, hits mostly cytotoxic | 33% of 670 active;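 also: ELG1-luc HEK293T cells co-treated with 10 µM MMS; potency is read from the fitted curve at half-maximal effect; viability read 16 h after compound addition; nearly all actives have a fitted effect of over 60% in size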
ELG1 unstim viab – unstimulated viability counter-screen for ELG1 repair hits. Potency, µM (titrated, usually from 45.9 µM), for the others: at the highest dose activity change, negative = loss of viability, actives largely listed as cytotoxic. cell viability counter-screen, unstimulated, luminescence. shares compounds with ELG1 repair inh. 8% of 900 active;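 also: potency is read from the fitted curve at half-maximal effect; compound exposure lasted 16 hours before reading; nearly all actives have a fitted effect of over 55% in size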
FLuc enzyme – inhibits purified firefly luciferase, counter-screen for ELG1 hits; shares compounds with ELG1 repair inh; purified firefly luciferase, luminescence counter-screen; 10% of 350 active; Potency, µM (top dose mostly 57.5 µM), inactives show top-dose activity, negative = inhibition, usual class: inhibitors; also: potency is read from the fitted curve at half-maximal effect
* = called active by the depositor; ? = inconclusive; nt = no result given. Unless noted, calls follow the shape of the dose curve; as a rule, active = well fitted curve in the direction sought with a large enough effect; inconclusive = small, poorly fitted or top-dose-only effect, or another doubt; inactive = no such curve, though single readings can be large; an effect the other way counts as inactive or inconclusive. % is scaled to controls: 0 for no effect and ±100 for the full control effect.

SMILES	ELG1 repair inh	FBPA coupling cs	TSHR antag	RORg inh	VP16 counter	ELG1 Luc conf	ELG1-Luc MMS	ELG1 5FU viab	ELG1 MMS cell	ELG1 unstim viab	others
COc1cc2ncnc(Nc3cccc(Cl)c3)c2cc1OC	nt	0	-21	29%	-12%	6.3µM*	7.1µM*	25µM*	18µM*	18µM*
Cc1sc(NC(=O)c2ccco2)c(C(c2cccnc2)N2CCN(c3ccc(F)cc3)CC2)c1C (stereo unspecified)	-16%	-3	-15	-2%	-1%	nt	nt	nt	nt	-12%	ELG1 FLuc counter=11%;FLuc enzyme=-1%
COC(=O)[C@H](COC(C)(C)C)NC(=O)O[C@@H]1C(=O)c2cc(OC)ccc2O[C@H]1c1ccc(OC)c(Br)c1	nt	-7	nt	36%	0%	nt	nt	nt	nt	nt
COc1ccc(OCCN2CCN(C(=O)c3ccc(OC)cc3)CC2)cc1	3.3µM*	3	-6	4%	-8%	?	7.1µM*	-4%	7.9µM*	-22%
O=C(CSc1nnc(-c2ccc(O)cc2)o1)Nc1ccccc1	?	1	-1	-39%	-16%	nt	nt	nt	nt	?	ELG1 FLuc counter=209%;FLuc enzyme=?
Cc1nn(-c2ccc(C(=O)N3CCN(S(=O)(=O)c4ccccc4C(F)(F)F)CC3)cc2)c(C)c1Cl	3.3µM*	nt	-14	nt	nt	7.1µM*	?	?	?	?
Cc1cccc(NC(=O)CSc2nc3ccccc3o2)c1	?	2	-6	16%	7%	nt	nt	nt	nt	16%	ELG1 FLuc counter=67%;FLuc enzyme=-6%
O=C(c1ccc(Cl)cc1)N(Cc1ccco1)C1CCS(=O)(=O)C1 (stereo unspecified)	-3%	3	-4	2%	-10%	nt	nt	nt	nt	nt
CCN1CCN(S(=O)(=O)c2cc(OCC(=O)NC3CCCCC3)c(C)cc2Cl)CC1	?	1	-18	7%	0%	-16%	3.1µM*	-11%	2.5µM*	?
Cc1ccc2c(c1)C/C(=C/c1ccc(N(C)C)cc1)C2=O	nt	nt	nt	nt	nt	nt	nt	nt	nt	0%
O=C(CCN1C(=O)[C@@H]2Cc3ccccc3CN2C1=O)N[C@H](Cc1ccccc1)C(=O)O	-21%	-1	-3	-6%	-7%	nt	nt	nt	nt	nt
Cc1ccc2c(c1)sc1nc(=O)n(-c3ccc(Cl)c(Cl)c3)c(=O)n12	?	-1	19	21%	-13%	nt	nt	nt	nt	-2%	ELG1 FLuc counter=7%;FLuc enzyme=-3%
COc1ccc(Cl)cc1NC(=O)C(C)N1CCN(c2ccccn2)CC1 (stereo unspecified)	?	0	4	23%	-2%	nt	nt	nt	nt	nt
O=C(C1CCCC1)N1CCC(CC2CC(c3cccc(Br)c3)=NO2)(C(=O)NCC2CCCCC2)CC1 (stereo unspecified)	4.1µM*	1	10	?	5%	16µM*	?	2%	-19%	?
COc1ccc(S(=O)(=O)Nc2c(NC3CCCCC3)c3ccccc3oc2=O)cc1	-19%	nt	39	2%	5%	nt	nt	nt	nt	nt
COc1cc(C(=O)OC2CSCC2NC(=O)c2ccccc2)cc(OC)c1OC (stereo unspecified)	4.1µM*	1	-4	6%	-9%	10µM*	1%	?	?	?
O=C(CSc1ncnc2sccc12)N1CCCCC1	?	nt	-4	nt	nt	nt	nt	nt	nt	-5%
O=C(c1ccc(Br)o1)N1CCN(c2ccc3nnc(-c4ccc(F)cc4)n3n2)CC1	?	-1	-15	41%	-14%	nt	nt	nt	nt	nt
COc1cc(NC(=O)C(=O)NNC(=O)C2CCCCC2)c(OC)cc1Cl	-5%	1	5	?	?	nt	nt	nt	nt	nt
CCCN(CCC)c1ncnc2nc[nH]c12	1.6µM*	-2	-3	?	1%	4.4µM*	?	-4%	10%	-4%
Cc1nc(N2CCOCC2)c2oc3ccccc3c2n1	-23%	1	13	-23%	-3%	nt	nt	nt	nt	nt
CCOCCn1ccc2c(OCC(=O)Nc3cc(OC)ccc3OC)cccc2c1=O	4.1µM*	nt	-27	nt	nt	11µM*	16µM*	?	?	?
COc1ccccc1NC(=O)CSc1nnc(-c2ccccc2)o1	?	-4	-13	12%	-3%	nt	nt	nt	nt	?
Fc1ccccc1-c1csc(=Nc2cccnc2)n1CC1CCCO1 (stereo unspecified)	?	-9	8	?	7.1µM*	?	22µM*	9%	16µM*	?	ELG1 FLuc counter=-12%;FLuc enzyme=-15%
Cc1sc2ncnc(N3CCC(C(=O)N(C)CC(=O)Nc4ccc(Cl)c(C(F)(F)F)c4)CC3)c2c1C	3.7µM*	nt	-6	nt	nt	7.1µM*	7.1µM*	?	?	?	ELG1 FLuc counter=?;FLuc enzyme=-15%
O=C1CCc2cc(NS(=O)(=O)c3ccccc3)cc3c2N1CCC3	?	nt	32	nt	nt	nt	nt	nt	nt	6%	ELG1 FLuc counter=14%;FLuc enzyme=0%
O=C(CSc1nc2ccccc2o1)Nc1ccccc1N1CCCCCC1	3%	nt	-38	-27%	-9%	nt	nt	nt	nt	-20%	ELG1 FLuc counter=4%;FLuc enzyme=-8%
CC(=O)N1CCN(c2ccc(NC(=S)NC(=O)c3ccccc3)cc2)CC1	4%	1	22	-17%	-11%	nt	nt	nt	nt	nt
COc1ccc(S(=O)(=O)Nc2ccc3c(c2)OCCO3)cc1Cl	-10%	0	6	?	?	nt	nt	nt	nt	nt
COc1ccc(C(=O)N2CCc3cc(OC)c(OC)cc3C2c2ccc(OC)c(OC)c2)cc1 (stereo unspecified)	-10%	1	-11	18%	-3%	nt	nt	nt	nt	nt
